Hit rate of the full screen: of about 310,000 compounds, about 14,000 (4.5%) showed an effect of 50% or more. The effect is printed as a negative number. The entries come from a sample that favours strong results as a whole.

Experimental findings from PMC4336329 (PLoS ONE, 2015) are described below.
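Also: peak tail current of the secondary pulse compared with the same well before compound.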

Sequence of human ether-à-go-go-related gene (hERG) potassium channel (Q12809 whole entry, looked up): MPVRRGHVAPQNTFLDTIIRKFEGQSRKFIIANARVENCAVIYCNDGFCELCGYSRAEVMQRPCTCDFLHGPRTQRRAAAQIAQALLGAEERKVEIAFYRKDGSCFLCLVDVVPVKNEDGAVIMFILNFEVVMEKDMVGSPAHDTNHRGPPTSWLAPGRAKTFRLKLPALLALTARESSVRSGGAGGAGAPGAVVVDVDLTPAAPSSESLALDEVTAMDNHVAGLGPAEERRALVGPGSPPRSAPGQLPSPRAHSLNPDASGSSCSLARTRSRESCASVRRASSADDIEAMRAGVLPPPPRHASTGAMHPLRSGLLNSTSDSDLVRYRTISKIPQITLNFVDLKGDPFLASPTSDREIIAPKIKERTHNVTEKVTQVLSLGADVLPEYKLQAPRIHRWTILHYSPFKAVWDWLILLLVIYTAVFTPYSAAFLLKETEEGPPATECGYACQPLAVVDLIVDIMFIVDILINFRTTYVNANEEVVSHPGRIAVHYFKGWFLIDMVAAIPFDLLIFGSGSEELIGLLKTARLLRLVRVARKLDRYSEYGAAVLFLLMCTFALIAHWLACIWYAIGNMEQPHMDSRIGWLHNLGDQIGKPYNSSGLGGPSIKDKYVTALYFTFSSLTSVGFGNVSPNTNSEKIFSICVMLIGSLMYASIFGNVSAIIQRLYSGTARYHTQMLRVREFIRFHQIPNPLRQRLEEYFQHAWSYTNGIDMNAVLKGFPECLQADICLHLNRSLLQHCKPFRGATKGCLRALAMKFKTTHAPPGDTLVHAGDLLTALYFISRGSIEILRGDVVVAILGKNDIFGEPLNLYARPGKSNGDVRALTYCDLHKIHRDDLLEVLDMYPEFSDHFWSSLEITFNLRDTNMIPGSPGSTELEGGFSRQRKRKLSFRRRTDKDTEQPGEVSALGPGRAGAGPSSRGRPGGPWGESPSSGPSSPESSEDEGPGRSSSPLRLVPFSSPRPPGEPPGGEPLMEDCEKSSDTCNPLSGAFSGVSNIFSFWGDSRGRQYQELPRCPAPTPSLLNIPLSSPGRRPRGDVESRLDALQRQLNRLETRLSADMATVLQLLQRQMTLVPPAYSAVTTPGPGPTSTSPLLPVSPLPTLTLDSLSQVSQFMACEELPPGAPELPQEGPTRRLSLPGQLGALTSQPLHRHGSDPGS

The assay concerns the target human ether-à-go-go-related gene (hERG) potassium channel (human, UniProt Q12809). Nature of the assay: primary screen, population patch clamp on CHO cells stably expressing hERG; higher = less effect of the substance.
As to `CC(=O)Nc1ccccc1NC(=O)C/C(C)=N/NC(=O)Cc1cccc2ccccc12`, the “hERG current change (%, negative = inhibition) at 10uM” value is recorded as 10.8%.

Take `COCCNC(=O)c1nn2cccnc2c1Cl`: the “hERG current change (%, negative = inhibition) at 10uM” value was -11.3%.

For `CCCCCn1c(SCC(=O)CC(=O)OCC)nc2cc(C(=O)N3CCC(C(N)=O)CC3)ccc2c1=O`, the “hERG current change (%, negative = inhibition) at 10uM” value was determined as -17.7%.

As to `Brc1c(CSc2nc3ccccc3o2)nc2ncccn12`, the “hERG current change (%, negative = inhibition) at 10uM” value is -51.8%.

Take `C=CCNC(=O)CN1CCC(O)(c2ccc(F)cc2)CC1`: the “hERG current change (%, negative = inhibition) at 10uM” value is given as -5.8%.

For the molecule `COc1ccc(NC(C)(C)c2nnnn2-c2c(C)cccc2C)cc1`, the “hERG current change (%, negative = inhibition) at 10uM” value is reported as -4.2%.

Consider `O=C(NN1C(=O)C2C3C=CC(C4CC34)C2C1=O)c1ccc(Br)cc1` (centres unmarked), for which the “hERG current change (%, negative = inhibition) at 10uM” value is reported as 22.8%.

Regarding `CN(Cc1ccccc1O)CC1CCCN(CCc2ccc(Cl)cc2)C1` (centres unmarked), the “hERG current change (%, negative = inhibition) at 10uM” value is -76.1%.

Regarding `O=c1[nH]c(CSc2nnc(-c3ccncc3)n2Cc2ccco2)nc2ccccc12`, the “hERG current change (%, negative = inhibition) at 10uM” value was -58.2%.

For `CCOC(=O)C1=C(C)NC(=O)NC1c1ccc(OC(=O)c2ccco2)cc1` (centres unmarked), the “hERG current change (%, negative = inhibition) at 10uM” value was -2.08%.

Regarding `Cc1nn(C)cc1C1C(C#N)=C(N)N(c2ccc(F)c([N+](=O)[O-])c2)C2=C1C(=O)CCC2` (centres unmarked), the “hERG current change (%, negative = inhibition) at 10uM” value is recorded as 11%.

Take `COc1ccc(Cl)cc1NC(=O)CSc1nc(C)cc(C)n1`: the “hERG current change (%, negative = inhibition) at 10uM” value is -32.6%.

For `Cn1c(SCC(=O)NC2CC2)nnc1C(F)(F)F`, the “hERG current change (%, negative = inhibition) at 10uM” value was -1.32%.

As to `C#CC[N+](C)(C)CCCCCCCCCCCC.[Br-]`, the “hERG current change (%, negative = inhibition) at 10uM” value is -50.7%.

As for `COc1ccc(NC(=O)C2=CC(c3ccc(OC)c(OC)c3)=NS(=O)(=O)N2C)cc1`, the “hERG current change (%, negative = inhibition) at 10uM” value is -4%.

Regarding `CC(=O)c1ccccc1NC(=O)C1C2CCC(O2)C1C(=O)O` (centres unmarked), the “hERG current change (%, negative = inhibition) at 10uM” value is 8.81%.

Take `CCN(CC(=O)Nc1c(F)cccc1F)C(=O)c1cccc(-n2cccc2)c1`: the “hERG current change (%, negative = inhibition) at 10uM” value is recorded as -27.1%.

As for `CC(=O)N1CCN(c2ccc(NC(=O)c3ccc([N+](=O)[O-])o3)cc2Cl)CC1`, the “hERG current change (%, negative = inhibition) at 10uM” value is listed as -50%.

Consider `Cc1c(C)n(-c2ccccc2)c2ncnc(NCCN(C)C)c12`, for which the “hERG current change (%, negative = inhibition) at 10uM” value came out at -4.04%.

For the molecule `CC(C)(C)c1nc(SCC(=O)NCc2cccs2)c2ccccc2n1`, the “hERG current change (%, negative = inhibition) at 10uM” value was -0.222%.

For `C=CCn1c(O)c(C(CC)=NCc2ccc3c(c2)OCO3)c(=O)[nH]c1=O`, the “hERG current change (%, negative = inhibition) at 10uM” value is 3.09%.

`Cc1sc2ncnc(N3CCC(C(=O)N(C)CC(=O)Nc4ccc(Cl)c(C(F)(F)F)c4)CC3)c2c1C`: the “hERG current change (%, negative = inhibition) at 10uM” value was 3.47%.

`Br.N=c1n(CC(=O)c2ccc(Br)s2)c2ccccc2n1Cc1ccccc1`: the “hERG current change (%, negative = inhibition) at 10uM” value is -61.7%.

Turning to `Oc1ccccc1OCc1nc2ccccc2s1`, the “hERG current change (%, negative = inhibition) at 10uM” value was -13.7%.

In the case of `CCCCNc1nc(Nc2ccc(C)c(Cl)c2)c2cnn(C)c2n1`, the “hERG current change (%, negative = inhibition) at 10uM” value is 15.3%.

For the molecule `O=C(c1ccc(Cl)cc1)N1CCN(S(=O)(=O)/C=C/c2ccccc2)CC1`, the “hERG current change (%, negative = inhibition) at 10uM” value is recorded as -54.8%.

With `CCOc1ccc(NC(=O)CSc2n[nH]c(N)n2)c([N+](=O)[O-])c1`, the “hERG current change (%, negative = inhibition) at 10uM” value stood at -6.62%.

Take `O=C(CCCn1c(SCC(=O)NCC2CCCO2)nc2ccccc2c1=O)NCC1CCCO1` (centres unmarked): the “hERG current change (%, negative = inhibition) at 10uM” value is -5.18%.

In the case of `O=[N+]([O-])c1ccc2c(c1Nc1ccccc1Cl)=NC1(CCCCC1)N=2`, the “hERG current change (%, negative = inhibition) at 10uM” value is recorded as 3.29%.

Turning to `CC(=O)c1cc(CN2CCN(C3CCCCC3)C(CCO)C2)cs1` (centres unmarked), the “hERG current change (%, negative = inhibition) at 10uM” value was -17.2%.

As to `CCOC(=O)C1CCCN(CC(O)COc2cccc(C)c2)C1.Cl` (centres unmarked), the “hERG current change (%, negative = inhibition) at 10uM” value was -23.7%.

`CCN(CCCNC(=O)C1CCC(=O)N1Cc1ccc(F)cc1)c1cccc(C)c1` (centres unmarked): the “hERG current change (%, negative = inhibition) at 10uM” value was -18.3%.

`CC(C)(C)NC(=O)Cn1nnc(-c2ccccc2Cl)n1`: the “hERG current change (%, negative = inhibition) at 10uM” value was 6.43%.

Regarding `CC(C)NC(=O)C1CCN(Cc2cnn(-c3ccccc3)c2-n2cccc2)CC1`, the “hERG current change (%, negative = inhibition) at 10uM” value is -8.99%.

For `Cn1c(O)c(N=NC(=O)CNC(=O)c2cccnc2)c2ccccc21`, the “hERG current change (%, negative = inhibition) at 10uM” value came to 15.1%.

For `O=C(CCc1nc2ccccc2c(=O)[nH]1)N1CCN(S(=O)(=O)c2ccccc2Br)CC1`, the “hERG current change (%, negative = inhibition) at 10uM” value is on record as -51.3%.

`CC(C)N(Cc1nccn1C)C(=O)c1cc(COc2ccc3ncccc3c2)on1`: the “hERG current change (%, negative = inhibition) at 10uM” value is 9.33%.

In the case of `O=C(CN1N=C(c2ccc(Cl)cc2)CCC1=O)NCCN1CCc2ccccc2C1`, the “hERG current change (%, negative = inhibition) at 10uM” value is given as -51.4%.

On to `COc1ccc(OC)c(S(=O)(=O)N(C)CC(=O)N2CCOCC2)c1`, for which the “hERG current change (%, negative = inhibition) at 10uM” value is 11.3%.

As to `O=C(Nc1cc(S(=O)(=O)N2CCOCC2)ccc1N1CCCCC1)c1ccc(Cl)cc1`, the “hERG current change (%, negative = inhibition) at 10uM” value is recorded as -1.07%.

Take `O=C1c2ccccc2C(=O)N1n1cccc1`: the “hERG current change (%, negative = inhibition) at 10uM” value is 8.7%.

Take `COc1cccc(-n2ccnc2SCC(=O)N2CCCc3ccccc32)c1`: the “hERG current change (%, negative = inhibition) at 10uM” value was -10%.

For the molecule `CCN1CCCc2cc(CN(CCN3CCOCC3)C(=S)Nc3ccc(C)cc3)ccc21`, the “hERG current change (%, negative = inhibition) at 10uM” value was -8.41%.

`COc1ccc(C(CCN2CCOCC2)c2c(OC)cc(OC)c3c(C)cc(=O)oc23)cc1` (centres unmarked): the “hERG current change (%, negative = inhibition) at 10uM” value is reported as -69.2%.

As for `O=C(Cc1c(Cl)cccc1Cl)N1CCN(Cc2ccccc2)CC1`, the “hERG current change (%, negative = inhibition) at 10uM” value is listed as -0.0324%.

`Cn1c(CN2CCCCC2)nc2cc(NC(=O)c3ccccc3Cl)ccc21`: the “hERG current change (%, negative = inhibition) at 10uM” value is -8.74%.

Turning to `CCn1ccnc1CN(C)C(=O)c1ccc(OC2CCN(CCc3ccccc3)CC2)cc1`, the “hERG current change (%, negative = inhibition) at 10uM” value came to -24.8%.

Turning to `CCOC(=O)/C(=C/c1c(C)n(C)c2ccc([N+](=O)[O-])cc12)C(C)=O`, the “hERG current change (%, negative = inhibition) at 10uM” value is -19.6%.

In the case of `Cc1ccc(C)c(N2CCN(c3ccncc3N)CC2)c1`, the “hERG current change (%, negative = inhibition) at 10uM” value is -47.8%.

Consider `CCOC(=O)N1CCN(C(=O)c2ccc(NC(=O)c3ccc(C)cc3)cc2)CC1`, for which the “hERG current change (%, negative = inhibition) at 10uM” value was -13.3%.

In the case of `Cc1ccnc2nc(C(=O)Nc3ccc4c(c3)OCO4)nn12`, the “hERG current change (%, negative = inhibition) at 10uM” value is reported as -2.98%.

Turning to `O=C(CN1CCN(c2ccc(Cl)cc2)CC1)Nc1ccc(F)c(F)c1`, the “hERG current change (%, negative = inhibition) at 10uM” value came out at -18.7%.

On to `COc1ccccc1C(O)P(=O)(OCC(C)C)c1ccc(N(C)C)cc1` (centres unmarked), for which the “hERG current change (%, negative = inhibition) at 10uM” value was -0.204%.

Regarding `O=C(O)c1ccc(N/N=C/c2ccc(OC(=O)c3cccc(Cl)c3)cc2)cc1`, the “hERG current change (%, negative = inhibition) at 10uM” value is -9.22%.

On to `CN1C2C=C(N(CCc3c[nH]c4ccccc34)C(=O)c3ccc(Cl)cc3)CC1CC2.Cl` (centres unmarked), for which the “hERG current change (%, negative = inhibition) at 10uM” value is -67%.

Consider `O=C1C2C3CCCC3=C3CCCC3C2C(=O)N1c1ccccc1` (centres unmarked), for which the “hERG current change (%, negative = inhibition) at 10uM” value is 1.8%.
